# TTR transcr act = TTR transcription activation, primary screen | AID 1117267 | 92,000 compounds, 1.3% hits | SH-SY5Y TTR promoter Gaussia luciferase, luminescence; 100% = recombinant luciferase protein wells | activation, % at 16.7 µM;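 active = activation above the mean of all tested compounds plus 3 SD, cut at about 9.5% in these data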;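 note: cells exposed to compounds for one day before reading; 0% = median of all test compound wells on the plate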
# HuH7 TTR inh = HuH7 TTR transcription inhibition, counter-screen. shares compounds with TTR transcr act. HuH7 TTR promoter-Gaussia luciferase reporter, luminescence. inhibition, % at 16.7 µM. 1,100 compounds, 4% hits;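 active = average inhibition above the solvent-only control wells' mean plus 3 SD, cut at about 15% in these data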;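 note: 0% = cells with DMSO only and 100% = cells with inhibitor control FD; inhibitors lower well luminescence so higher value means more inhibition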
# TTR up confirm = confirmation of human transthyretin transcription activators; shares compounds with TTR transcr act; activation, % at 16.7 µM; SHSY5Y TTR promoter Gaussia luciferase, luminescence; 100% = purified Lucia enzyme wells, no cells; 1,100 tested, under 10 active; AID 1117280;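 active = mean activation above a set limit taken from the earlier primary screen, cut at about 11% in these data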;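 note: 0% = DMSO-treated cells and 100% = recombinant Lucia luciferase without cells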
# * = called active by the depositor. This excerpt belongs to a sample that is enriched for hits.
SMILES,TTR transcr act,others
C[C@H](CO)N1C[C@H](C)[C@H](CN(C)S(=O)(=O)c2cccc(F)c2)Oc2cc(Br)ccc2S1(=O)=O,1.8,
O=C(Cc1ccccn1)c1ccncc1,-0.1,
Clc1cccc(CNc2nc(-c3ccccn3)nnc2-c2ccccc2)c1,-2.9,
COc1ccc(C(=O)N2CCC(=O)N(C(CO)Cc3ccccc3)CC2)cc1 (stereo not given),13.4*,HuH7 TTR inh=-10.5;TTR up confirm=-0.2
Cc1c(Br)c(C(F)(F)F)nn1CC(=O)NCc1ccco1,0.0,
O=C(CCNC(=O)c1ccccc1)Nc1ccc(Cl)c(S(=O)(=O)N2CCCCC2)c1,2.6,
Cc1cccc(Cn2cc(COC(=O)N(C)Cc3ccccc3)nn2)c1,-2.1,
C[C@H]1[C@@H](OC(=O)Nc2ccc(C(F)(F)F)cc2)CC[C@@]23CCCN2C(=O)CCC[C@@H]13,0.4,
O=C(Cc1ccccc1)Nc1cccc(-c2nnc(-c3ccco3)o2)c1,-3.9,
O=C(COC(=O)c1ccc(Cl)nc1)Nc1cc(S(=O)(=O)N2CCCCC2)ccc1Cl,-0.8,
O=C(CC1Sc2ccccc2NC1=O)NNc1ccc(F)cc1 (stereo not given),0.0,
CN(C)CCCNC(=O)c1ccc(Cl)c(S(=O)(=O)N(C)c2ccccc2)c1,3.3,
O=C(NCc1cccc(C(F)(F)F)c1)C1CCCN(c2cnccn2)C1 (stereo not given),-1.0,
Cc1ccc(C)c(NC(=O)C2(C)CCCN2C(=O)C(C)C)c1 (stereo not given),0.7,
COC(=O)[C@]12C[C@H](CC(=O)N3CCCCC3)C(=O)N(CCc3ccc(OC)c(OC)c3)C1=C[C@H](C(C)C)O[C@@H]2C1CC1,0.9,
CSCC[C@H](NC(=O)[C@H]1CC[C@H](CNC(=O)[C@@H]2CCCN2)CC1)C(=O)O,0.5,
O=S(=O)(NCc1cc(-c2ccccc2)no1)c1ccc(Cl)cc1,-0.1,
COCC(C)NC(=O)Cn1c(SCc2ccccc2)nc2ccccc21 (stereo not given),1.4,
Cc1ccsc1-c1nc(C(N)=O)c2[nH]c(=O)n(-c3ccc(Cl)cc3)c2n1,2.2,
COc1ccc(C(=O)NCCCN(C)CCCNC(=O)c2ccc(OC)cc2)cc1,-1.1,
COc1cc(-c2cc(C(=O)O)c3cc4c(cc3n2)OCCO4)cc(OC)c1OC,1.8,
CCOc1ccccc1NC(=O)Cn1cnc2c(cnn2-c2ccc(C)c(C)c2)c1=O,10.9*,HuH7 TTR inh=-6.1;TTR up confirm=-0.3
O=c1ccn([C@@H]2O[C@H](COS(=O)(=O)O)[C@@H](O)[C@H]2O)c(=O)[nH]1,2.8,
CCOC(=O)CCSc1nc(C)c2cc(C)c(C)cc2n1,14.5*,HuH7 TTR inh=-4.7;TTR up confirm=-1.7
COC(=O)c1ccc(C(=O)N2CCCC(C)(C(=O)NS(=O)(=O)C3CC3)C2)cc1 (stereo not given),-0.6,
SMILES,TTR transcr act,others
Cc1cn([C@H]2C[C@H](O)[C@@H](/C=C/C(=O)NCCC(C)C)O2)c(=O)[nH]c1=O,0.4,
COc1cccc(C(=O)COc2ccccc2N2C(=O)C3C4C=CC(C4)C3C2=O)c1 (stereo not given),-0.5,
C=CCN1[C@H](C)COc2cccc(N3CCSCC3)c2S1(=O)=O,0.1,
CCOC(=O)N1CCN(C(=O)C[C@H]2C(=O)N(Cc3ccc(OC)cc3)C3=CCCCC[C@@]32C(=O)OC)CC1,-0.5,
CCCNS(=O)(=O)c1cc2c3c(c1)CCN3C(=O)CC2,0.9,
CCN(C(=O)CSc1ccc2ccccc2c1)C1CCS(=O)(=O)C1 (stereo not given),2.1,
c1ccc(SCc2nc3ccccc3[nH]2)nc1,14.0*,HuH7 TTR inh=-23.0;TTR up confirm=1.3
Cc1cccc(C)c1OCC(=O)NNC(=O)c1ccoc1C,7.2,
O=C(Nc1ccc2ncccc2c1)c1ccccc1Cl,11.5*,HuH7 TTR inh=-7.0;TTR up confirm=-1.2
CCOc1ccccc1NC(=O)CCCCCN1C(=O)[C@@H]2Cc3ccccc3CN2C1=O,-0.2,
C[C@H]1CN=C(N(C)C)N1CCc1ccccc1,10.2*,HuH7 TTR inh=1.1;TTR up confirm=1.6
Cn1c2ccc(F)cc2c2ncn(Cc3ccccn3)c(=O)c21,14.5*,HuH7 TTR inh=-14.1;TTR up confirm=-0.8
CCOC(=O)C1=CCN(S(=O)(=O)c2ccccc2Br)C1c1ccccc1 (stereo not given),0.4,
O=C(CNS(=O)(=O)c1ccc(C(=O)N2CCOCC2)cc1)N1CCOCC1,1.4,
O=C(O)c1ccc(/C=N/NC(=O)c2ccc(NS(=O)(=O)c3cccs3)cc2)cc1,4.4,
COc1ccc(NC(=O)C(CCCCNC(=O)OC(C)(C)C)NC2(C(=O)NCCc3c[nH]c4ccccc34)CCCCC2)cc1 (stereo not given),-0.1,
CC(C)(O)[C@H](O)COc1c2ccoc2cc2oc(=O)ccc12,6.3,
CCN(Cc1ccncc1)C(=O)c1ccc(C)o1,0.7,
O=C(NNC(=O)c1cc(Cl)ccc1O)c1cccs1,2.5,
O=C(N/N=C/c1cc2c(cc1Cl)OCO2)c1cc(-c2ccccc2)n[nH]1,-0.8,
Cc1ccc(S(=O)(=O)N(C)CC(=O)OCC(=O)NC(c2ccccc2)c2ccccc2)cc1,-0.6,
Cc1ccc(F)c(NC(=O)/C(C#N)=C(\O)c2ccc(C(C)(C)C)cc2)c1,-2.4,
O=C(Nc1ccc(Br)cc1)Nc1ccccc1Cl,-5.5,
O=C(COc1ncnc2ccccc12)Nc1cc([N+](=O)[O-])ccc1Cl,38.3*,HuH7 TTR inh=-4.3;TTR up confirm=-0.3
CC(C)(C)C(=O)c1c(N)[nH]c(C(=O)c2ccccc2)c1-c1c(F)cccc1F,2.8,
SMILES,TTR transcr act,others
O=C(O)C(=Cc1ccccc1)Cc1ccccc1,3.9,
CCc1nnc(NC(=O)CSc2nnc(-c3cc4ccccc4cc3O)n2CCOC)s1,0.5,
CC(C)(C)C(=O)N1CCC(O)(CS(=O)(=O)Cc2ccccc2Cl)CC1,4.5,
CC(C)(Cc1nc2ccccc2[nH]1)C(=O)O,2.3,
O=C(NCCCO)C(=O)Nc1cc2c3c(c1)CCC(=O)N3CCC2,7.2,
CC1(C(=O)Nc2ccc3c(c2)OCCO3)CCC(=O)N1CC(F)(F)F (stereo not given),-2.0,
CCOC(=O)c1sc(=S)n(C)c1NC(=O)c1ccccc1C,0.9,
CCc1cccc(C)c1NC(=O)CSc1nc2ccncc2[nH]1,-0.7,
CCC(=O)N(C)C[C@H]1Oc2cc(Br)ccc2S(=O)(=O)N([C@@H](C)CO)C[C@H]1C,15.5*,HuH7 TTR inh=-10.8;TTR up confirm=0.1
CCN(CC)C(=O)[C@H]1CC(CC(=O)NCc2ccc(OC)c(OC)c2)C(=O)N2CCc3c([nH]c4ccc(OC)cc34)[C@]12C (stereo not given in full),3.3,
CCOc1ccc(OCC)c(NC(=O)C2CCCN(C(=O)c3ccc(Cl)cc3)C2)c1 (stereo not given),11.0*,HuH7 TTR inh=-15.2;TTR up confirm=-0.1
COC(=O)[C@@]1(C)[C@H]2C(=O)N(Cc3ccccc3)C(=O)[C@H]2[C@H]2CN=C(SCc3ccccc3)N21,1.6,
COc1ncnc2c1ncn2CCCN1CCN(C(=O)C2CC2)CC1,0.1,
O=S(=O)(NCCC1CC1(Cl)Cl)c1ccccc1 (stereo not given),-0.1,
O=S(=O)(c1ccccc1)C1CC1(c1ccccc1)c1ccccc1 (stereo not given),13.6*,HuH7 TTR inh=-3.5;TTR up confirm=-0.1
O=C(c1ccco1)N1CCN(C2CC(=O)N(c3ccc(F)c(Cl)c3)C2=O)CC1 (stereo not given),10.1*,HuH7 TTR inh=-0.8;TTR up confirm=-0.3
O=S(=O)(c1ccc(SCCOc2ccc(Cl)cc2)nc1)N1CCCC1,20.8*,HuH7 TTR inh=6.6;TTR up confirm=-1.0
Cc1cc2c(cc1C)NC(C)CC(=O)N2 (stereo not given),-1.0,
CCOC(=O)[C@@H]1[C@H]2COc3ccc(Br)cc3[C@@H]2N2C(=O)N(c3ccc(F)cc3)C(=O)[C@@]12C,15.9*,HuH7 TTR inh=-34.1;TTR up confirm=-0.2

# Bioassay records (PubChem)
